Reference: the supplement of paper PMC6555819

System: PPARg DBDmut IVT, anti-PPARg (DBD mutation: PPARg1 K132A/R137A, NR concentration 270 nM)
Test: PBM binding z-score (relative to random genomic background probes); higher = stronger binding; sequences stand for … in GC…GCGATTGACAGCGTAGAATGAAGG
Summary of the method: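 Custom Agilent 4×180K protein-binding microarrays carried double-stranded probes. Their 34-nt variable regions held direct-repeat seeds, single-nucleotide variants, half-site ablations and random human genomic background sequences. Arrays were incubated 1 h with ligand-free nuclear receptor dimers in PBS pH 7.4, 2% milk, 0.02% Triton X-100, 1 mM DTT, 0.2 mg/mL BSA and 0.4 mg/ml salmon testes DNA. Antibodies against each partner (one per run) detected binding, and scanned fluorescence was regression-normalized. Binding z-scores use random background probes as reference.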

Sequence | PBM binding z-score
CGTCCAAGGTCATAGGAGATCAGTGAAGACAGAT | 0.671
CCTTACGGGTCAAGGCTATAGCACGGGTGGTACG | -0.381
CGAACGAGGGCATGAGTTGATAGCAAATGCCGAT | -0.825
CCAGACAGGTGAGAAGGTAACTCCGCCTCGATTA | -1.08
TCTACTAGTTGATTAGGGCAACCGAAACAGCGGA | -0.068
GAGACAGGGTCAAGGCCAGAGTACGCGTATTGAT | -0.239
TCTAGTTGGTCACGGAGGTCACTCACGACGGGTA | 0.986
CTCGAAAGGTCGGTTGAGGTGTGTATACGGATAA | -0.218
CCTACTGGGCCATTCAGAGTTCATTGATCATATG | 0.266
CAGCCTAGGTTAGGGCCAGTATAGGAGGAACGTT | -1.1
GCGACTGGGGCCAAGCAGGTTACCATAAGGTTGG | -1.96
CGAACGAGGGCATGAGTTGATGGCAAATGCCGAT | -0.685
GGAACGATGGCAAGTTGATAGCAGAGTTTGATGG | -0.527
CGTCCAAGGTCAAAGGTCAGTCAAGAGATGACGG | -0.299
CGTCCAAGGTCAAAGGTCAGTGCAGAGATGACGG | 1.29
CCTTCTGGGCCAAAGGTCATTGATTCCAATGCTC | 0.533
TTTTGTAGATCAAGCAGGTTAAGAAAGCCTGAGT | 1.21
AAGACAGGGTCATCGTAGGCCAGAGTACGCACAG | 0.174
GCTAGCAGGCCATTTAGGTCACTCAATGACGGGC | -1.01
AATACAGGGTCACTAGGCCAGAGTTGGTACGAAT | 0.486

Sequence | PBM binding z-score
TCATATAGGTAATACAGGTGAAAGTGGGCATCTA | 1.47
CGAACTAGGTCTAGGACAGTGAATCTCCGCACGC | -0.934
GCATATAGGTAATACCAGGTGAAAGTCCGATTGT | 0.508
TCAGAAAGGTGAAGGTAACTCAGGTACGCAGTCG | 0.136
GGAACGAGGGCATACGAGTTGATAGCATGGCGAT | -0.54
AGAATGAGGTTACCGAAGATCAGGGAAACGCTTG | 0.381
CCGACTGGGGCAGAAAGGTAACCATACCATCCGG | -1.27
AGTCACAGTTCACTAGGTAACGTAAGATTCAGCT | 0.988
GATCGGAGGACAAGGTCAGAGCTTTGTCCGTAGA | -1.99
CTCGAAAGGTCGGTTGAGGCGAGTATACGGATAA | -0.285
ACAGACAGGTGTTGAAGGTAACTCAGGCTATCAT | 0.107
GTACCAAGGTGAATAGGTCATTGATGAGTAGGCG | 0.284
AGAATAAGGTTATTAAGATCAGGGAATTGCGGTC | 0.812
ATTTCTAGGTAAAGATAGTTCAGTGAATGCAAAT | 1.86
CGAACTAGGTCAAGGACTGTGAATCTCCGCACGC | 0.958
TCTTGTAGATCAACAGGAGGTTAAGAATGATCGA | 0.577
CGTCCAAGGTCAATGCTTGGTCAGTGAAAGCATT | -0.881
CCTATTAGTCGACCATAAGGGCAACCGAAGCTCG | -1.02
TATACAGGGTCAAAGGCGAGAGTACGAATGTCGA | 1.65
TCTTGTAGATCAATAGAGGTTAAGGAAGTGCGCT | 0.773
